The source made the active and inactive calls.
What was measured:
[1] = binders of probe aFSTL3 on microarray, primary screen, stem cell growth factor project, biochemical, small-molecule microarray, fluorescence 635/667 (AID 1064); details: higher = more signal;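 also: measures binding of the biotinylated anti-FSTL3 antibody to printed compounds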
[2] = binders from COS7 lysate, DM2A8 probe, primary screen, torsin A project, cell lysate, small-molecule microarray, fluorescence 635/667 (AID 1065); details: higher = more signal, COS7 lysate expressing mutant human TOR1A
[3] = binders of probe aFGF2 on microarray, primary screen, stem cell growth factor project, biochemical, small-molecule microarray, fluorescence 635/667 (AID 1067); details: higher = more signal;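 also: measures binding of biotinylated aFGF2 protein to printed compounds on slides; z-score merges feature fluorescence and signal-to-noise across triplicate slides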
[4] = binders of probe aFGF10 on microarray, primary screen, stem cell growth factor project, biochemical, small-molecule microarray, fluorescence 635/667 (AID 1071); details: higher = more signal;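 also: score merges 667 nm spot intensity and signal to noise from triplicate slides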
[5] = molecular target: Neurogenic locus notch homolog protein 2 (Homo sapiens) (UniProt Q04721); assay: Notch2 binders on small-molecule microarrays, primary screen, biochemical, small-molecule microarray, 635 nm fluorescence, stem cell growth factors (AID 1073); details: Notch2 binding, higher = more signal
[6] = molecular target: Pro-neuregulin-1, membrane-bound isoform (Homo sapiens) (UniProt Q02297); assay: NRG1 binders on small-molecule microarrays, primary screen, psychiatric disease protein project, biochemical, small-molecule microarray, fluorescence 635/667 (AID 1075); details: NRG1 binding, 635 nm fluorescence, higher = more signal;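 also: score combines 667 nm spot fluorescence with signal to noise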
[7] = system: Neuregulin-1 EGF-like domain; assay: binders of neuregulin-1 EGF-like domain, primary screen, biochemical, small-molecule microarray, 635 nm fluorescence (AID 1081); details: small-molecule microarray binding, higher = more signal;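 also: binding of the protein to compounds printed on small-molecule microarray slides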
[8] = FRG1 promoter luciferase signal modulators, primary screen, FRG1 inhibition for FSHD, cell-based, C2C12 myotubes, firefly/Renilla luciferase, luminescence (AID 1084); details: higher = more signal, called active from +8 up or from −8 down
[9] = binders of probe aFST on microarray, primary screen, stem cell growth factor project, biochemical, small-molecule microarray, fluorescence 635/667 (AID 1086); details: higher = more signal;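 also: score merges 667 nm fluorescence with signal-to-noise of each printed compound spot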
[10] = binders of probe aHhip on microarray, primary screen, stem cell growth factor project, biochemical, small-molecule microarray, fluorescence 635/667 (AID 1087); details: higher = more signal;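 also: score merges spot fluorescence at 667nm with spot signal to noise ratio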
[11] = system: PRMT1 (protein arginine N-methyltransferase 1); assay: PRMT1 binders on small-molecule microarrays, primary screen, biochemical, small-molecule microarray, 635 nm fluorescence (AID 1088); details: small-molecule microarray binding, higher = more signal;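 also: binding of Prmt1 protein to compounds spotted on small-molecule microarray slides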
[12] = yeast growth modulation, basal conditions, primary screen, YJM789 clinical isolate, OD600, 24 h (AID 1089);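 also: growth of clinical yeast isolate S. cerevisiae YJM 789 seeded 1000 cells per well; test concentration not given here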; details: S. cerevisiae YJM789 growth, higher = more signal, called active from +8 up or from −8 down
[13] = fission yeast growth modulation, primary screen, strain 972, OD600, 24 h, no modulator (AID 1090);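 also: basal condition with compound alone and no growth modifier present; test concentration not given here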; details: S. pombe 972 growth, higher = more signal, called active from +8 up or from −8 down
[14] = S. cerevisiae growth modulation with rapamycin, primary screen, strain BY4716, OD600, 96 h (AID 1091); details: higher = more signal, called active from +8 up or from −8 down; also: test concentration not given here
[15] = molecular target: Torsin-1A-interacting protein 2 (Homo sapiens) (UniProt Q8NFQ8); assay: LULL1 binders on small-molecule microarray, primary screen, cell lysate, human LULL1 lysate, 635/667 nm fluorescence (AID 1092); details: hLULL1 lysate binding, 635 nm fluorescence, higher = more signal;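 also: probe is lysate of COS7 cells overexpressing human LULL1; score merges per-feature 667 nm fluorescence with signal-to-noise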
[16] = E. coli growth modulation, two-sided OD650, primary screen, E. coli filamentation project, strain DRC41, 24 h (AID 1093); details: OD650, 24 h, higher = more signal, called active from +8 up or from −8 down;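 also: MC1000 strain lacking acrAB efflux and sulA so SOS filamentation is blocked; test concentration not given here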
[17] = small-molecule microarray binders of probe aLefty2, primary screen, biochemical, biotinylated probe, 635/667 nm fluorescence (AID 1094); details: higher = more signal;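 also: score merges spot fluorescence near 667 nm with spot signal-to-noise ratio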
[18] = system: Noggin (protein binding on small-molecule microarray); assay: Noggin binders on small-molecule microarray, primary screen, biochemical, 635/667 nm fluorescence (AID 1095); details: 635 nm fluorescence, higher = more signal;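 also: score merges 667 nm feature fluorescence with signal to noise over triplicate slides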
[19] = molecular target: Neurogenic locus notch homolog protein 3 (Homo sapiens) (UniProt Q9UM47); assay: NOTCH3 binders on small-molecule microarray, primary screen, biochemical, 635/667 nm fluorescence (AID 1096); details: NOTCH3 binding, 635 nm fluorescence, higher = more signal
[20] = small-molecule microarray binders of probe aEGFR, primary screen, biochemical, biotinylated probe, 635/667 nm fluorescence (AID 1097); details: higher = more signal;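 also: probe is a biotinylated anti-EGFR antibody binding compounds printed on slides; score combines fluorescence near 667 nm and signal to noise of each spot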

Chain of Neurogenic locus notch homolog protein 3 (Homo sapiens) (Q9UM47 whole entry, looked up): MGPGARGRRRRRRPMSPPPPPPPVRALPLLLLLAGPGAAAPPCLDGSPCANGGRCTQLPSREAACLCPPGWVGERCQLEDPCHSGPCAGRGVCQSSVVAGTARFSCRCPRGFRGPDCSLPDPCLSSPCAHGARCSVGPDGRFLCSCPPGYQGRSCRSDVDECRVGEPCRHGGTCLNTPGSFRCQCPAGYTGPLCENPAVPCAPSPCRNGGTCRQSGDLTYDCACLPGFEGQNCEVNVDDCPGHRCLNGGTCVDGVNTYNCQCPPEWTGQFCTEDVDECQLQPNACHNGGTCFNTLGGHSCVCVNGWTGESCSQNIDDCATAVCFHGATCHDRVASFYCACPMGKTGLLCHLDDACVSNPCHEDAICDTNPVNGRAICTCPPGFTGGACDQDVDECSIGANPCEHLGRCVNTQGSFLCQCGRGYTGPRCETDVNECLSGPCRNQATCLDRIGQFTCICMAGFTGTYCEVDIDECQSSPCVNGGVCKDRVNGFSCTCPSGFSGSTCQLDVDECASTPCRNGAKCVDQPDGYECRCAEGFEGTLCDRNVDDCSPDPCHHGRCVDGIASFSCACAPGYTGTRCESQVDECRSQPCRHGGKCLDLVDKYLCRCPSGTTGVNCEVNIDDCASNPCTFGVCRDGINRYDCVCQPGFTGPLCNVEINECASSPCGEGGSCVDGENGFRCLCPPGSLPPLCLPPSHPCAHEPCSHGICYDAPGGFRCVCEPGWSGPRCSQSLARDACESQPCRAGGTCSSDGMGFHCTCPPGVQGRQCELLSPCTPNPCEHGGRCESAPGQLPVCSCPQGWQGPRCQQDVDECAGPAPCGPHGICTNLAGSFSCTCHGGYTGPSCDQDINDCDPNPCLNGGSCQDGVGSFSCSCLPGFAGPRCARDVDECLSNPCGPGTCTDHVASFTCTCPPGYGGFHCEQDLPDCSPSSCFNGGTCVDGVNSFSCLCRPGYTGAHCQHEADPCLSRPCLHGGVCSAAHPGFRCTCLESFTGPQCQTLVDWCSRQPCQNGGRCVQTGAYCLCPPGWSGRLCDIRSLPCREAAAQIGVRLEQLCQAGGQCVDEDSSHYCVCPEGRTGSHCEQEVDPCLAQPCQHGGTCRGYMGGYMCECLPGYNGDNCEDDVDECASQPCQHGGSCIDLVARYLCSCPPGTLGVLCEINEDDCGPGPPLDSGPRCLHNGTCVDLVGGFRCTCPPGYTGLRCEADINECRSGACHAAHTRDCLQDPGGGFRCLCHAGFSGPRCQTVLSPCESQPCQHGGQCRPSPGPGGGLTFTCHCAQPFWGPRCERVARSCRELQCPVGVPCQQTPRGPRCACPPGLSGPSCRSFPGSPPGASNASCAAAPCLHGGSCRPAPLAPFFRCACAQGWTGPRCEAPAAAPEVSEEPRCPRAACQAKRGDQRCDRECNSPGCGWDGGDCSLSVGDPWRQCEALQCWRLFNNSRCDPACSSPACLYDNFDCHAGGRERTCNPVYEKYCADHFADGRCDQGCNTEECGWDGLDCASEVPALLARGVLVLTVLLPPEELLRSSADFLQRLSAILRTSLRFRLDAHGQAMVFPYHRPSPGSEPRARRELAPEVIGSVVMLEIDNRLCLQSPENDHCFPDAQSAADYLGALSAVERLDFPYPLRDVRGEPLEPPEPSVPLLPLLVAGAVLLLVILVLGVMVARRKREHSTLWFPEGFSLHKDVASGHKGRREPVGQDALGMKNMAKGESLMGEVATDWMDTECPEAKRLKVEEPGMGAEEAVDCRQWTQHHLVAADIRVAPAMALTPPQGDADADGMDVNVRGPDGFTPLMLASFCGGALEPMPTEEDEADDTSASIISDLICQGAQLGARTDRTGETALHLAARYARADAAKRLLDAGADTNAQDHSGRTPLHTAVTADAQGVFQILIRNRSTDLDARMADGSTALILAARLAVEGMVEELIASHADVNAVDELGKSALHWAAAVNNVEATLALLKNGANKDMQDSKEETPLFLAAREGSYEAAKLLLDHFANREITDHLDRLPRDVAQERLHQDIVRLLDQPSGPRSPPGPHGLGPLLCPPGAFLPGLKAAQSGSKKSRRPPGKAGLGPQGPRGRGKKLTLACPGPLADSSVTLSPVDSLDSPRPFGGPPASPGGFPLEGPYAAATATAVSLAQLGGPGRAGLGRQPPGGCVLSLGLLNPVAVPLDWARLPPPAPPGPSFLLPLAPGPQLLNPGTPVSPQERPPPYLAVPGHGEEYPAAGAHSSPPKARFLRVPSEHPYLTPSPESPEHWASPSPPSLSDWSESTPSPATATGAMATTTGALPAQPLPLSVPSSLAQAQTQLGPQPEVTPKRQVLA
Chain of Pro-neuregulin-1, membrane-bound isoform (Homo sapiens) (Q02297 whole entry, looked up, the tested form may be a part, canonical isoform): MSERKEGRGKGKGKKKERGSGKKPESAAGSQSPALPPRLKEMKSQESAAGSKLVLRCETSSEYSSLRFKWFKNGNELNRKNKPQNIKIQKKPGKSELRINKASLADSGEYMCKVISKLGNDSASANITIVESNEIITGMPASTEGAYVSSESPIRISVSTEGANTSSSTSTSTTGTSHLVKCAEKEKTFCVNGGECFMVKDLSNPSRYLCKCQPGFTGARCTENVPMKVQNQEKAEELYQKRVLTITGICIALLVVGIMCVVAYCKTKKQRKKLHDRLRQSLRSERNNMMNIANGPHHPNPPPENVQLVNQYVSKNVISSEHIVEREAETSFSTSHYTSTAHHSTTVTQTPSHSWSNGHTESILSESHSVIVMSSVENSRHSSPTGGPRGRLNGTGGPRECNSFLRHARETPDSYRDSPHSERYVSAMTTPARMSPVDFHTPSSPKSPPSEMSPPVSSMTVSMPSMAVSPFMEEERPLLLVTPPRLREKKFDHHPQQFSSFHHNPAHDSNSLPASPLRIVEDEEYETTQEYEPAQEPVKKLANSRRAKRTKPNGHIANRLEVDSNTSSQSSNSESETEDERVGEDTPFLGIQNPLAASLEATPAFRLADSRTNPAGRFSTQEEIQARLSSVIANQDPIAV
Chain of Torsin-1A-interacting protein 2 (Homo sapiens) (Q8NFQ8 whole entry, looked up): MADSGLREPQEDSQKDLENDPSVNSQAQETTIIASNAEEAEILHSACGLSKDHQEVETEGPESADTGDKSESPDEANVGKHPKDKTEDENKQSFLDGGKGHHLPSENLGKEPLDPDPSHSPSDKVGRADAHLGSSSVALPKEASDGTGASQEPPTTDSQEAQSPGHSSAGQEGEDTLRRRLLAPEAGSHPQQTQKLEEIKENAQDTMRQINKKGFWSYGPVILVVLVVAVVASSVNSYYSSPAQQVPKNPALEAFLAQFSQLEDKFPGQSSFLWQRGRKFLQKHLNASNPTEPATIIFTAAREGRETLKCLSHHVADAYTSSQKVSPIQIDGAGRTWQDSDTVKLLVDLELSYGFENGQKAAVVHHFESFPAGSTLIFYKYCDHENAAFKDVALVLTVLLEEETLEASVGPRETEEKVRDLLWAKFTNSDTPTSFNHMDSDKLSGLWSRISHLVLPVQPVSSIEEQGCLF

Structure (SMILES)	composite z-score [1]	composite z-score [2]	composite z-score [3]	composite z-score [4]	composite z-score [5]	composite z-score [6]	composite z-score [7]	z-score [8]	composite z-score [9]	composite z-score [10]	composite z-score [11]	z-score [12]	z-score [13]	z-score [14]	composite z-score [15]	z-score [16]	composite z-score [17]	composite z-score [18]	composite z-score [19]	composite z-score [20]
CC(C)C[C@@H]1NC(=O)[C@@H]2C[C@H](C(=O)NCCCCCNC(=O)CS)[C@H](c3ccc(O)cc3)N2C1=O	0.0099	1.8	-0.0986	-0.435	0.0232	1.75	1.17	2.98 (inactive)	-0.265	-0.0994	1.16	-2.18 (inactive)	0.0046 (inactive)	-1.65 (inactive)	2.21	1.52 (inactive)	-0.0437	0.73	0.313	-0.0493
CC1C2C(CCCO)=CC(C3C(=O)N(C)C(=O)C23)N1Cc1cccc(OC(F)(F)F)c1 (stereo not given)	-0.0014	0.289	0.0653	0.647	0.929	2.04	1.37	0.0511 (inactive)	0.155	0.289	1.53	0.573 (inactive)	-0.951 (inactive)	1.61 (inactive)	3.13	0.964 (inactive)	0.156	0.148	0.769	0.1
COC(=O)C1(CC(C)C)C=C2C(=C(C)C(=O)C2C)CN1 (stereo not given)	1.72	0.126	0.317	-0.302	0.28	-0.304	0.641	2.36 (inactive)	1.58	1.43	-0.999	-0.355 (inactive)	0.543 (inactive)	0.202 (inactive)	2.1	-0.698 (inactive)	0.374	-0.054	0.379	0.449
COC(=O)[C@@]1(Cc2ccc(OC)cc2)[C@@H]2[C@@H](CC(=O)[C@H]2CC(=O)C(=O)N(C)C)CN1C(=O)c1ccccc1	2.09	0.496	0.81	1.2	1.78	1.69	1.06	-0.224 (inactive)	2.67	0.357	0.707	-0.0616 (inactive)	1.61 (inactive)	3.34 (inactive)	3.24	-0.163 (inactive)	1.11	-0.458	1.01	0.766
C=CC[C@]1(C(=O)NCCN2CCOCC2)N=C(c2ccc(OCCCO)cc2)O[C@H]1c1ccccc1	-0.038	0.422	-0.0691	0.571	0.862	0.0304	1.25	1.37 (inactive)	1.18	-0.479	1.17	-1.24 (inactive)	-0.577 (inactive)	-1.15 (inactive)	2.65	0.0059 (inactive)	0.0365	0.816	-0.398	0.174
CO[C@H]1O[C@H](CO)[C@@H](OC(=O)Nc2ccccc2)[C@@H]2OC(=O)[C@@H](Cc3ccccc3)C/C=C/C[C@H](Cc3ccccc3)C(=O)O[C@@H]12	-0.263	1.24	-0.0737	0.393	-0.0327	0.379	0.324	-0.461 (inactive)	0.241	0.176	1.2	0.552 (inactive)	-0.0693 (inactive)	1.04 (inactive)	1.41	0.386 (inactive)	0.142	-0.0235	-0.151	-0.0697
C=C1C(=O)C=C2CN(C(=O)c3ccccc3)[C@@](Cc3ccc(F)cc3)(C(=O)OC)[C@@H]12	0.891	-0.595	0.25	1.12	1.71	1.89	1.09	4.89 (inactive)	1.87	-0.129	0.356	-23.7 (active)	-15.9 (active)	-2.6 (inactive)	3.47	-0.57 (inactive)	0.513	0.0319	1.05	0.0071
O=C1O[C@H](c2ccccc2)[C@H](c2ccccc2)N2[C@H]1[C@@H](C(=O)O)[C@]1(C(=O)Nc3ccccc31)[C@H]2c1ccc(OCCO)cc1	-0.442	-0.0349	-0.0112	0.334	0.239	1.57	1.04	0.248 (inactive)	0.215	0.176	1.53	-0.0404 (inactive)	0.414 (inactive)	-0.303 (inactive)	3.27	1.36 (inactive)	-0.065	0.286	0.33	-0.177
C=CC[C@]12N=C(c3ccc(OCCCO)cc3)O[C@H]1c1ccccc1N(CCC)C2=O	1.08	1.02	0.239	0.367	0.481	1.56	1.35	0.43 (inactive)	2	-0.0961	1.55	-1.42 (inactive)	-2.04 (inactive)	-1.06 (inactive)	2.96	0.544 (inactive)	0.15	1.2	1.11	0.198
O=C1NC(=O)C2C1C=CC(C(O)C(c1ccccc1)c1ccccc1)N2Nc1ccccn1 (stereo not given)	0.473	0.521	0.162	0.951	1.05	0.604	1.25	0.723 (inactive)	0.59	-0.0959	0.72	0.583 (inactive)	1.44 (inactive)	-0.968 (inactive)	1.27	-0.519 (inactive)	0.673	-0.0976	0.0943	0.389
CC(C)[Si]1(C(C)C)OCc2cc(-c3ccc(-c4ccc(Cl)c(Cl)c4)o3)nc(-c3ccc(Oc4ccccc4)cc3)c21	0.639	-1.11	-0.207	-0.738	-1.78	-0.762	-0.6	1.52 (inactive)	-0.857	-0.306	-1.67	0.797 (inactive)	-0.504 (inactive)	2.3 (inactive)	-1.07	-0.888 (inactive)	0.0358	-1.78	-1.57	-0.447
C=CCNC(=O)[C@@H]1[C@H]2C(=O)O[C@H](c3ccccc3)[C@H](c3ccccc3)N2[C@H](c2ccc(OCCO)cc2)[C@@]12C(=O)N(C(=O)OCCOC)c1ccccc12	-0.156	1.08	0.0021	0.591	0.964	1.05	1.25	0.0023 (inactive)	0.954	0.0053	1.53	2.46 (inactive)	1.67 (inactive)	5.18 (inactive)	2.92	0.246 (inactive)	-0.0267	1.04	1.06	0.0413
[N-]=[N+]=NCc1ccccc1[C@H]1OC(c2ccc(OCCCO)cc2)=N[C@@]1(Cc1ccccc1N=[N+]=[N-])C(N)=O	0.0097	0.998	0.05	0.995	1.54	1.7	1.11	4.46 (inactive)	1.76	-0.156	1.56	0.61 (inactive)	-0.678 (inactive)	-1.39 (inactive)	3.31	0.0539 (inactive)	0.0573	0.412	1.09	0.0009
COCCOC(=O)N1C(=O)[C@@]2(c3cc(C#CCC(C(=O)OC)C(=O)OC)ccc31)[C@H](c1ccc(O)cc1)N1[C@H](c3ccccc3)[C@H](c3ccccc3)OC(=O)[C@H]1[C@@H]2C(=O)N1CCc2cc(OC)c(OC)cc2C1	0.0804	0.838	-0.0538	0.818	1.21	1.04	1.14	0.336 (inactive)	0.186	0.224	1.54	0.344 (inactive)	-1.01 (inactive)	0.157 (inactive)	2.56	0.794 (inactive)	-0.103	1.12	0.8	0.0353
O=C1N(Cc2ccccc2)c2ccccc2C[C@@]12N=C(c1ccc(OCCCO)cc1)O[C@H]2c1ccccc1	-0.0448	0.0182	-0.0129	0.311	0.18	0.909	1.14	-2.64 (inactive)	-0.238	-0.0925	1.55	-0.789 (inactive)	-2.61 (inactive)	3.55 (inactive)	3.03	-0.788 (inactive)	0.0686	0.591	1	-0.178
[N-]=[N+]=Nc1ccccc1C[C@@]1(C(=O)NCC(O)CO)N=C(c2ccc(OCCCO)cc2)O[C@@H]1c1ccccc1N=[N+]=[N-] (stereo not given in full)	-0.175	0.045	0.285	0.311	0.194	1.62	0.848	-0.858 (inactive)	0.941	-0.134	0.9	-0.961 (inactive)	0.0801 (inactive)	0.23 (inactive)	3.37	0.616 (inactive)	0.285	0.0196	0.298	0.0001
N#Cc1ccc(NN2C(C(O)c3ccc(B(O)O)cc3)C=CC3CN(c4ccccc4)C(=O)C32)cc1 (stereo not given)	0.057	0.239	-0.0893	0.0196	0.074	0.501	1.07	3.26 (inactive)	-0.0118	-0.439	-0.188	0.587 (inactive)	0.896 (inactive)	1.88 (inactive)	0.847	1.28 (inactive)	-0.0576	-0.345	0.0787	-0.0828
C=CCNC(=O)[C@@H]1[C@H]2C(=O)O[C@H](c3ccccc3)[C@H](c3ccccc3)N2[C@H](c2ccc(O)cc2)[C@@]12C(=O)N(C(=O)OCCOC)c1ccc(C#CCC(C(=O)OC)C(=O)OC)cc12	-0.292	1.27	0.048	0.769	1.14	0.946	1.18	-0.614 (inactive)	0.884	0.0266	1.5	1.03 (inactive)	0.405 (inactive)	0.624 (inactive)	2.11	1.19 (inactive)	-0.156	1.03	0.959	-0.027
O=C(N1CCOCC1)[C@]1(CCS(=O)(=O)c2ccccc2)N=C(c2ccc(OCCCO)cc2)O[C@@H]1c1ccccc1	0.217	2.19	-0.0667	0.479	1.22	1.94	1.3	-1.49 (inactive)	1.31	-0.0994	1.45	0.825 (inactive)	0.778 (inactive)	2.98 (inactive)	3.26	1.14 (inactive)	0.227	0.0673	1.08	0.0727
Cc1ccc(S[C@]2(C(=O)NC(C)C)CC(=O)N(Cc3ccccc3)[C@@H]2c2ccc(CO)cc2I)cc1	1.28	-0.37	-0.0303	0.176	-0.705	0.291	0.478	-0.259 (inactive)	-0.26	-0.226	1.46	-1.12 (inactive)	-1.15 (inactive)	0.739 (inactive)	2.11	0.301 (inactive)	-0.102	-1.44	-0.332	-0.0146

From PubChem BioAssay
